The text below walks through data of PubChem BioAssay (NCATS).

Records with an inconclusive call do not appear. Active and inactive are the calls of the source. Unless noted, calls follow the shape of the dose curve; as a rule, active = well fitted curve in either direction with a large enough effect (not every such curve was filed as active); inconclusive = small, poorly fitted or top-dose-only effect, or another doubt; inactive = flat fitted curve, though single readings scatter.

The target of test [1] is Lysosomal acid glucosylceramidase (Homo sapiens) (UniProt P04062). Put plainly: Glucocerebrosidase-p2 (AID 348; in the data active = potency below about 10 µM; also: potency is read from the fitted curve at half-maximal effect). Conditions: purified GBA, blue fluorogenic substrate, 40 min. A digest of the protocol: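 Compounds titrated from 0.6 nM upwards against 0.2 nM enzyme in pH 5.9 citric acid/KH2PO4, taurocholate, tween-20; blue fluorogenic substrate 80 uM, 40 min room temperature, stopped and read Ex 365/Em 440 for AC50.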

The nature of test [2]: AP1 Signaling Pathway (AID 357).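 Also: ME-180 reporter cells stimulated with EGF at its EC50 level; % is scaled to controls: 0 for no effect and ±100 for the full control effect.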 The note with it: ME-180 AP-1-bla reporter, EGF-induced, beta-lactamase ratio, 5 h; at 7.69 µM (top of the series) unless noted. A digest of the protocol:
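Modulation of EGF-driven AP-1 transcription was assessed with a beta-lactamase reporter in ME-180 cells. Compound and EC50 EGF were co-incubated 5 hours at 37 °C before 2.5-hour CCF4 loading at room temperature and dual-emission reading.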

In test [3] the target is Cytochrome P450 1A2 (Homo sapiens) (UniProt P05177). Put plainly: p450-cyp1a2 (AID 410; calls by dose curve; also: potency is read from the fitted curve at half-maximal effect). Conditions: recombinant CYP1A2, luciferin-ME demethylation, luminescence; series mostly up to 57 µM. In a few lines: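 Human CYP1A2 (20nM) demethylated Luciferin-ME at its Km (100uM) in 100mM KPO4. After 10 min compound preincubation, NADPH regeneration ran the reaction 60 min at room temperature. Luciferin was read by luminescence, normalized to 57 uM furafylline.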

Test [4] deals with Glucocorticoid receptor (Homo sapiens) (UniProt P04150). The experiment in a line: GR-GFP Redistribution (AID 450;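 active = compounds whose dose series gives a full or clear partial fitted curve of increased nuclear translocation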; also: potency is read from the fitted curve at half-maximal effect). The note with it: U2OS GR-GFP nuclear translocation, laser cytometry, 2 h.
Test [5] has the same target. The experiment in a line: GR-EFC Redistribution (AID 451; calls by dose curve; also: potency is read from the fitted curve at half-maximal effect). Conditions: CHO-K1 GR-EFC translocation, beta-gal luminescence, 2 h. A digest of the protocol:
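Translocation of GR-ED fusion to nuclear EA restores b-gal, read by luminescence after 1 h room-temperature detection. Engineered CHO-K1 biosensor cells, 1,000/well, exposed 2 h at 37 C to titrations up to 46 uM final.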

The target in test [6] is Mitogen-activated protein kinase 10 (Mus musculus) (UniProt Q61831). The experiment in a line: JNK3 AlphaScreen Assay (AID 530).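 Also: kinase came from lysate of stimulated human HepG2 cells; signal reports phosphorylation of biotinylated GST-cJun 1-79 at Ser73 with 10 µM ATP; % is scaled to controls: 0 for no effect and ±100 for the full control effect.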 The note with it: JNK3 lysate, c-Jun phosphorylation; series mostly up to 57.1 µM. In a few lines:
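Room-temperature AlphaScreen kinase assay; pre-activated HepG2 lysate as JNK3 source, biotin-GST-cJun(1-79) substrate, 10 uM ATP, compound 15 min preincubation.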
Background: Alpha assays give light when donor and acceptor beads are brought close together.

In test [7] the target is Cytochrome P450 3A4 (Homo sapiens) (UniProt P08684). The experiment in a line: qHTS Assay for Activators of Cytochrome P450 3A4 (AID 885; active = well fitted curve in the direction sought with a large enough effect; an effect the other way counts as inactive or inconclusive; also: nearly all actives have a fitted effect of over 65% in size). Conditions: recombinant CYP3A4, Luciferin-PPXE luminescence, 60 min; series mostly up to 57.1 µM. In a few lines: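 Signal was normalized against complete inhibition by 57 uM ketoconazole. The reaction used 20nM CYP3A4 with 25uM Luciferin-PPXE, 10-min compound preincubation and a 60-min NADPH-supported step at RT.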

The target in test [8] is Cytochrome P450 2C19 (Homo sapiens) (UniProt P33261). Put plainly: qHTS Assay for Inhibitors and Substrates of Cytochrome P450 2C19 (AID 899; active = well fitted curve in the direction sought with a large enough effect; an effect the other way counts as inactive or inconclusive; also: potency is read from the fitted curve at half-maximal effect; nearly all actives have a fitted effect of over 60% in size). Conditions: recombinant CYP2C19, luciferin-H EGE luminescence; series mostly up to 57.1 µM. A digest of the protocol: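 5nM enzyme + 10uM Luciferin-H EGE (=KM), 50mM KPO4; cpd pin-transferred, 10 min 37C; NADPH regen, 60 min 37C; stopped w/ luciferin detection reagent, 20 min; luminescence. Normalized to 57uM ketoconazole (AC100).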

Test [9] can be described thus: Confirmation and Secondary Assay for Modulators of Hemoglobin Beta Chain Splicing at IVS2 705 locus (AID 930; active = well fitted curve in the direction sought with a large enough effect; an effect the other way counts as inactive or inconclusive; also: % of control where 0% means no effect). The note with it: HeLa EGFP-705 splicing reporter, GFP fluorescence, 48 h; series mostly up to 38.3 µM. In a few lines: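 HeLa cells stably carrying EGFP interrupted by mutant beta-globin intron 2 (IVS2-705) treated 2 days at 37C with compound; 500 nM antisense PNA as control. Correct splicing read as total peak GFP intensity per well by laser-scanning cytometry.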

Test [10] is described as follows: qHTS Assay for Lipid Storage Modulators (AID 1519; calls by dose curve). Conditions: Drosophila S3 cells, BODIPY lipid droplet/cell ratio, laser cytometry, cells loaded with oleic acid; for activity change, negative = inhibition: at 57.5 µM (top of the series). In a few lines: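 Cells seeded at 5,000 per well were treated with compounds over a concentration series and loaded with oleic acid (400 uM, as added). Lipid droplet fluorescence (488 nm excitation, 500-530 nm channel) was read by laser-scanning cytometry and normalized to 20 uM Triacsin C.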
Background: Quantitative high-throughput screening tests each substance at several concentrations.

Test [11] can be described thus: Primary qHTS for small molecule stabilizers of the endoplasmic reticulum resident proteome: Secreted ER Calcium Modulated Protein (SERCaMP) assay (AID 1508630; active = well fitted curve in the direction sought with a large enough effect; an effect the other way counts as inactive or inconclusive; also: % is scaled to controls: 0 for no effect and ±100 for the full control effect). The note with it: SH-SY5Y GLuc-SERCaMP (Gaussia luciferase released on ER calcium loss) secretion, thapsigargin, luminescence; series mostly up to 38.4 µM. In a few lines:
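GLuc-SERCaMP-expressing SH-SY5Y cells, pretreated 16 h with compound, are challenged with thapsigargin to empty ER calcium stores; after 4 h, coelenterazine is added directly to the medium and luminescence is imaged.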

A short description of test [12]: NFAT Signaling Pathway (AID 444).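 Also: carbachol stimulus at about its EC50 of 1 µM final; % is scaled to controls: 0 for no effect and ±100 for the full control effect.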 Conditions: Jurkat NFAT-bla M1, carbachol, beta-lactamase ratio, 5 h; at 7.69 µM (top of the series) unless noted. In a few lines:
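Read-out: CCF4 FRET ratio (460 nm/530 nm) after 1 h RT dye loading, used for %activity and AC50 from titration series. Cells: Jurkat NFAT-β-lactamase/M1 line, treated with compound plus 1 uM carbachol for 5 h, 37 °C.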

Test [13] in a line: Stat Signaling Pathway (AID 446). The note with it: ME-180 SIE beta-lactamase reporter, IL-6 stimulated, 5 h; at 7.69 µM (top of the series) unless noted. A digest of the protocol:
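Reporter line: ME-180 cervical carcinoma, SIE-beta-lactamase. Treatment: compound with 40 pM IL-6, 5 hrs, 37 C, in low-serum OPTI-MEM with 10 mM HEPES pH 7.3. Detection: 460/530 nm fluorescence.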

Test [14] deals with 3',5'-cyclic-AMP phosphodiesterase 4B (Homo sapiens) (UniProt Q07343). Put plainly: qHTS Assay for Inhibitors of PDE-IV (AID 607; active = well fitted activation curve with a large enough effect in the main read-out, with a control signal flat, not every such curve was filed as active; also: potency is read from the fitted curve at half-maximal effect). The note with it: HEK293 ACTOne CNG channel cells, membrane potential fluorescence; series mostly up to 22.9 µM. A digest of the protocol: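 Cell-based read-out of cAMP via a modified cyclic nucleotide-gated channel and membrane potential dye (535/590 nm) in HEK293 cells expressing PDE4 endogenously. Compounds tested up to 22.9 uM final; 100 uM RO 20-1724 reference.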

Test [15] in a line: Confirmation and Secondary Assay for Modulators of Hemoglobin Beta Chain Splicing at IVS2 654 locus (AID 910; active = well fitted curve in the direction sought with a large enough effect; an effect the other way counts as inactive or inconclusive;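 also: HeLa cells stably carrying EGFP split by mutant beta-globin IVS2-654 intron; % of control where 0% means no effect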). The note with it: HeLa EGFP-654 splicing reporter, GFP fluorescence, 48 h; series mostly up to 38.3 µM. In a few lines:
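Readout: per-well total peak green fluorescence (488 nm ex, 500–520 nm em) from objects 5–250 µm, reflecting correct splicing of an EGFP-654 reporter. Compounds were applied for 2 days at 37 °C to overnight-plated HeLa EGFP-654 cells; controls were DMSO and 500 nM IVS2-654 PNA.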

Test [16] addresses Ubiquitin carboxyl-terminal hydrolase 1 (Homo sapiens) (UniProt O94782). Put plainly: Inhibitors of USP1/UAF1: Pilot qHTS (AID 504865; active = well fitted curve in the direction sought with a large enough effect; an effect the other way counts as inactive or inconclusive;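 also: rhodamine fluorescence freed from ubiquitin-rhodamine substrate followed over time; top concentration of the series differs between compounds; % is scaled to controls: 0 for no effect and ±100 for the full control effect; nearly all actives have a fitted effect of over 35% in size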). The note with it: purified USP1/UAF1, Ub-rhodamine cleavage fluorescence; series mostly up to 54.9 µM. A digest of the protocol:
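In 50mM HEPES pH 7.8 containing 0.5mM EDTA, 1mM TCEP, 0.1 mg/ml BSA and 0.01% Tween-20, 1nM USP1/UAF1 is exposed to compound for 15 min, then Ub-Rho (150nM final) is added and fluorescence is read over time.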

The nature of test [17]: qHTS Assay for Identification of Small Molecule Agonists for Hypoxia Response Element Signaling Pathway (AID 914; active = well fitted activation curve with a large enough effect in the signal ratio, with a control signal flat, not every such curve was filed as active; the % refers to the signal ratio; also: potency is read from the fitted curve at half-maximal effect). Conditions: ME-180 (cervical carcinoma) HRE-bla reporter, beta-lactamase ratio, CoCl2, 17 h; activation: stronger effect = higher value. In a few lines: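 HRE-bla ME-180 cells with beta-lactamase reporter under hypoxia response element, compounds with EC50 CoCl2 for 17 hours at 37 C. CCF4 substrate, 460nm/530nm emission ratio gave %Activity; AC50 from titration series.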

Setting [18] is: measured here: cell count channel max response.
[19] abbreviates: measured here: lipid channel max response.

Sequence of Lysosomal acid glucosylceramidase (Homo sapiens) (P04062 whole entry, looked up): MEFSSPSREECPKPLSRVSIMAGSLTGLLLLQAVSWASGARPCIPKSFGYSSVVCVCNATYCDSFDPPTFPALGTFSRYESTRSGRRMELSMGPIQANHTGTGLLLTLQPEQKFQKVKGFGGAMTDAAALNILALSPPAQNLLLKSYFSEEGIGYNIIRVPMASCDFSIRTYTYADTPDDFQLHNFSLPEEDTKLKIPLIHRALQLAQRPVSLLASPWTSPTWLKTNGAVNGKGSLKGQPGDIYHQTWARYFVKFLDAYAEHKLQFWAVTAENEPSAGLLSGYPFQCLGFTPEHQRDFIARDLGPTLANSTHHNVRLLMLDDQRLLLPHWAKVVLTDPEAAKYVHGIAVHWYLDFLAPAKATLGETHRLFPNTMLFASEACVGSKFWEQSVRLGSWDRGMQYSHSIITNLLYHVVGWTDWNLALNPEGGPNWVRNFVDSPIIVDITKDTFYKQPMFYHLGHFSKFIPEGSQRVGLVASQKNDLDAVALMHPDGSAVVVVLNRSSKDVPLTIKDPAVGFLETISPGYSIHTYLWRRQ
Sequence of 3',5'-cyclic-AMP phosphodiesterase 4B (Homo sapiens) (Q07343 whole entry, looked up): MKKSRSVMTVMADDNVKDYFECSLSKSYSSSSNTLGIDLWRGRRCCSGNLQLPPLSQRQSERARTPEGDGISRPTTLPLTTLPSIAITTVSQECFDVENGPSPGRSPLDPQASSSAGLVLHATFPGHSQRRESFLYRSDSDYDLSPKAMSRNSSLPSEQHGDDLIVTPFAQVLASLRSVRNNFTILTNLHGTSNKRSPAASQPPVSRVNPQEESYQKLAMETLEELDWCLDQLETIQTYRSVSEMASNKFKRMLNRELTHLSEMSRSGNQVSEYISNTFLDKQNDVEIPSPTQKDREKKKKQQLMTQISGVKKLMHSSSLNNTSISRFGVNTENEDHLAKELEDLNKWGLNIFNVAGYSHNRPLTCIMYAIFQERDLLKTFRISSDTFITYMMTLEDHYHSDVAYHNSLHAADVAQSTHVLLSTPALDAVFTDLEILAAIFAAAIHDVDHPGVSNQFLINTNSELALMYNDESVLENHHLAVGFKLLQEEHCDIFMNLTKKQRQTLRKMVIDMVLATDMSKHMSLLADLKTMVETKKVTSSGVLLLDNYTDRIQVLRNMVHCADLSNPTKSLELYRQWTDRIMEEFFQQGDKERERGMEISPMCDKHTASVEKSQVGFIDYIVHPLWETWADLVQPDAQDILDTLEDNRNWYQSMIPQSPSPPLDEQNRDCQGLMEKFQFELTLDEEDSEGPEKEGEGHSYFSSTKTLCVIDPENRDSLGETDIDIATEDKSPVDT
Sequence of Glucocorticoid receptor (Homo sapiens) (P04150 whole entry, looked up): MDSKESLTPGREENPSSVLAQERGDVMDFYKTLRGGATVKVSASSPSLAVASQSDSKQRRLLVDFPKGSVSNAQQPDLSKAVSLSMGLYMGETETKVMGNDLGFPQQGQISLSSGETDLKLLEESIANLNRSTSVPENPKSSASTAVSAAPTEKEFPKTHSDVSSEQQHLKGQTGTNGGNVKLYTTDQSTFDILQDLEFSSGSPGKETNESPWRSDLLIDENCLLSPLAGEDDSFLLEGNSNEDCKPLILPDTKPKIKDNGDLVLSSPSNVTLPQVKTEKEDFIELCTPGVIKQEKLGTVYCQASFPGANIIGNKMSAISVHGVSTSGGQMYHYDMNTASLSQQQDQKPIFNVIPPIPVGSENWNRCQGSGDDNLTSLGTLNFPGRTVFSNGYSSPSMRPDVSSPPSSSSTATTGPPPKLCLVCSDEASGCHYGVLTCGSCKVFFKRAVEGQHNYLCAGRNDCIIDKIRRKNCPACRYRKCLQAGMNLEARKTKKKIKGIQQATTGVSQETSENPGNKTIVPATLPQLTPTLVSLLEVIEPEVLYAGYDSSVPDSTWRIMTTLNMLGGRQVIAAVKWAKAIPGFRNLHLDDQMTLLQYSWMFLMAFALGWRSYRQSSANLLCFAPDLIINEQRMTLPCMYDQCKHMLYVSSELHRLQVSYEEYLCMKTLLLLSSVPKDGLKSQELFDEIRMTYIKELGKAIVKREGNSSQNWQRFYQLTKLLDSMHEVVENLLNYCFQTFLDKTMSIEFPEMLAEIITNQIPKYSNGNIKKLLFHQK
Sequence of Cytochrome P450 1A2 (Homo sapiens) (P05177 whole entry, looked up): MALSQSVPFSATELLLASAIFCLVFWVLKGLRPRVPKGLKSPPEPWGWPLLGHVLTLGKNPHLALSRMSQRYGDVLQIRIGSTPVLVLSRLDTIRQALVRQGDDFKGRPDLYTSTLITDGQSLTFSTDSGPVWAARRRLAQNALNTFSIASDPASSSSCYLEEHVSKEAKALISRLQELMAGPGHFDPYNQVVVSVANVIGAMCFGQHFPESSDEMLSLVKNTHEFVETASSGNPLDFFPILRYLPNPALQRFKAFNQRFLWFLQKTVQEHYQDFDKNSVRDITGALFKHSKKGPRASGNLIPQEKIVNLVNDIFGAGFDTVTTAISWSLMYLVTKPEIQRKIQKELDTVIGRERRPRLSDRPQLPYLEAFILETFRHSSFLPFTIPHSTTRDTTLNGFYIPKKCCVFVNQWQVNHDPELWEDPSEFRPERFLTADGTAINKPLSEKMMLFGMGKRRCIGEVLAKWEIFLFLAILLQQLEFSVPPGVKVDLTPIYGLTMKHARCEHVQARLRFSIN
Sequence of Ubiquitin carboxyl-terminal hydrolase 1 (Homo sapiens) (O94782 whole entry, looked up): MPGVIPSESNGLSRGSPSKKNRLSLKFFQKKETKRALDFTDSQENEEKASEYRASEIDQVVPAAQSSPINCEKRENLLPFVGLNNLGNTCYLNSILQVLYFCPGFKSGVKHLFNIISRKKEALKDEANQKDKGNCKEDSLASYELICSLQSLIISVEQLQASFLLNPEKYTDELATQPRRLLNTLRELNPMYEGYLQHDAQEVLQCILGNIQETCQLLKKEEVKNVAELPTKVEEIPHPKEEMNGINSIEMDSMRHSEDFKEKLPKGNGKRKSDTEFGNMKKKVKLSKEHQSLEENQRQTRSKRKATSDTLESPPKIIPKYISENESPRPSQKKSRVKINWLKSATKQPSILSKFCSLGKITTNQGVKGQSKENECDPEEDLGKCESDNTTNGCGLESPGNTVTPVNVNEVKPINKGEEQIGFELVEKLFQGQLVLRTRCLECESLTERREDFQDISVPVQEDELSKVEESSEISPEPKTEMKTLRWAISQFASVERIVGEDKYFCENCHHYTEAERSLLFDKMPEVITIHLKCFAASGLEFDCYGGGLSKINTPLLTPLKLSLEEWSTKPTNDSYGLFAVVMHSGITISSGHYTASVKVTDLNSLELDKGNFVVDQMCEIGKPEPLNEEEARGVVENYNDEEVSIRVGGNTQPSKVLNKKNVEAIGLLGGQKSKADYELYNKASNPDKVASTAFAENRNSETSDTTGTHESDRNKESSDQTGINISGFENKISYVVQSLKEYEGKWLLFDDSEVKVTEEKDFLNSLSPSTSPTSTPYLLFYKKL
Sequence of Cytochrome P450 2C19 (Homo sapiens) (P33261 whole entry, looked up): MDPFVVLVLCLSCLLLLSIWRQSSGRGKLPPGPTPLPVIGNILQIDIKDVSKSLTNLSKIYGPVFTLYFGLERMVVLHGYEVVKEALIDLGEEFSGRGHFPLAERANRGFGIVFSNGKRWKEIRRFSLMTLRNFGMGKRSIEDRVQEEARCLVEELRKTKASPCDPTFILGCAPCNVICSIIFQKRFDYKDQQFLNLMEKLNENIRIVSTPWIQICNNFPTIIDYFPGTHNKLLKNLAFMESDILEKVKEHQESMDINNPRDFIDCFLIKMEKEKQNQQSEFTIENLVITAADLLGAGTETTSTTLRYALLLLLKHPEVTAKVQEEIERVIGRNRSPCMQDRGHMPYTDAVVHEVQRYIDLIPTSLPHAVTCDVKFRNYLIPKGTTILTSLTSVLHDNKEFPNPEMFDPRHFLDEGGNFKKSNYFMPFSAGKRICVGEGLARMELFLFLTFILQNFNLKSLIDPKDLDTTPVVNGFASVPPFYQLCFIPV
Sequence of Cytochrome P450 3A4 (Homo sapiens) (P08684 whole entry, looked up): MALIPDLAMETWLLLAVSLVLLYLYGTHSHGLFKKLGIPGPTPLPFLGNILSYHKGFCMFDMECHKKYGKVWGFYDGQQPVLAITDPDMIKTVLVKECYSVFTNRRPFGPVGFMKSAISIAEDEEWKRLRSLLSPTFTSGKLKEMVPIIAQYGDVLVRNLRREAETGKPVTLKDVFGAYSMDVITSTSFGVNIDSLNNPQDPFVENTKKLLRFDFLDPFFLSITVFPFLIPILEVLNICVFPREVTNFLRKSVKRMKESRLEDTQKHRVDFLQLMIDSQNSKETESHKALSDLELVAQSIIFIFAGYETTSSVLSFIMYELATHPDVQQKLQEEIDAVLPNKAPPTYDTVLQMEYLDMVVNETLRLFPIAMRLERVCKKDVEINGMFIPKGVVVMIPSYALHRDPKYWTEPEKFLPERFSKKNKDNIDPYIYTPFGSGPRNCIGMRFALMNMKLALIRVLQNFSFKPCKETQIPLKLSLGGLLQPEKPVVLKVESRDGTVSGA

Consider `Cc1noc(C)c1-c1ccc2ncnc(NCc3ccccc3)c2c1`, for which the Potency in test [1] is > 11.4 µM (inactive); in [3] it was 3.16 µM (active); in [4] it was > 46 µM (inactive); in test [5] it was > 46 µM (inactive); in test [8], 7.94 µM (active). In addition, the activity change, negative = inhibition was 21.4% (inactive) in test [2] and -0.127% (inactive) in [10]. Also, the Potency entry in test [6] and in test [7] was “inactive” throughout. For the same compound, the compound was called inactive in test [9] and in test [11]. Further, the max response in test [10] (setting [18]) is -0.875%; in test [10] (setting [19]), -2.04%.

`c1cncc(-c2nccc(-n3ccnc3)n2)c1`: the Potency was > 11.4 µM (inactive) in [1], > 46 µM (inactive) in test [4] and > 46 µM (inactive) in [5]. Also, the activity change, negative = inhibition is -19.4% (inactive) in [2], 1.68% (inactive) in test [12] and 7.22% (inactive) in test [10]. In addition, the activity, negative = inhibition in test [13] is -2.73% (inactive). The Potency result in [6], in [14], in test [15] and in test [16] was “inactive” throughout. For the same compound, the compound was called inactive in test [9] and in [11]. In addition, the max response in [10] (setting [18]) stood at 3.87%; in [10] (setting [19]) it was 13.2%.

Regarding `CN(C)c1ncc2nc(-c3ccc(F)cc3)c(=O)n(C3CC3)c2n1`, the Potency in test [1] was > 11.4 µM (inactive); in test [3] it was 1.58 µM (active); in test [4], > 9.22 µM (inactive); in test [5], > 46 µM (inactive); in [14], 2 µM (active); in [17], 2.51 µM (active). The activity change, negative = inhibition in test [2] is 18.2% (inactive); in test [10], 2.01% (inactive). The Potency entry in test [6] was “inactive”. The max response amounted to 10.2% in test [10] (setting [18]) and 13.7% in test [10] (setting [19]). Also, the result in test [11] was inactive.

Consider `COc1ccc(C(=O)N2CCC[C@@]3(CCN(c4ncccn4)C3)C2)cc1`, for which the Potency in test [1] was > 11.4 µM (inactive); in test [5], > 46 µM (inactive). The activity change, negative = inhibition in test [2] is -20.4% (inactive); in test [12], 4.77% (inactive); in test [10], 4.06% (inactive). Further, the activity, negative = inhibition in test [13] is 1.38% (inactive). In addition, the Potency entry in test [6] and in test [14] was “inactive” throughout. Further, the results for the max response in [10] (setting [18]) and in test [10] (setting [19]) were 3.46% and 12.1%, respectively. Also, in test [11], the outcome was inactive.

For `O=C(c1csnn1)N1CCC2(CC1)CN(c1ncccn1)C2`, the Potency in test [1] is > 11.4 µM (inactive); in [5] it was > 46 µM (inactive). The figures for the activity change, negative = inhibition in test [2], in [12] and in [10] were 13.2% (inactive), 16.9% (inactive) and 0.698% (inactive), respectively. For the same compound, in [13], the activity, negative = inhibition is 1.44% (inactive). The Potency result in test [6] and in test [14] was “inactive” each time. The max response is -0.721% in [10] (setting [18]) and 1.07% in [10] (setting [19]). Also, in test [11], the outcome was inactive.

On to `CC(=O)NCCNc1nc(-c2ccccc2CN(C)C)nc2ccccc12`, for which the figures for the Potency in test [1], in [4] and in test [5] were > 11.4 µM (inactive), > 46 µM (inactive) and > 46 µM (inactive), respectively. In addition, the activity change, negative = inhibition is 6.16% (inactive) in test [2], 2.15% (inactive) in [12] and 5.82% (inactive) in [10]. Further, the activity, negative = inhibition in test [13] was 13.7% (inactive). Further, the Potency result in [6], in test [14], in test [15] and in test [16] was “inactive” each time. For the same compound, the call in test [9] and in [11] was inactive. Moreover, the max response in [10] (setting [18]) was 13.1%; in test [10] (setting [19]), 18.7%.
